Assay outcomes as filed in PubChem BioAssay.
A selection: hits, their analogues and other compounds. The true share with any hit is near 1%.
Hsp90 inh = tumor Hsp90 inhibitors, primary screen, cell lysate, fluorescence polarization, NCI-N417 lysate | AID 429, 2006 | inhibition, % at 30 µM | Heat shock protein HSP 90-alpha (Homo sapiens), P07900 | Cy3B-geldanamycin FP displacement | 64,000 tested, 0.35% active;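 active = inhibition above 50%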
PKA kinase inh = inhibitors of human PKA kinase activity, primary screen, biochemical, ATP-depletion luminescence, Kemptide substrate; cAMP-dependent protein kinase catalytic subunit alpha (Homo sapiens), P17612; PKA Kemptide phosphorylation, Kinase-Glo ATP luminescence; inhibition, % at 6 µM; 65,000 tested, 0.1% active;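 active = inhibition above the screen-wide mean inhibition plus 3 SD, cut at about 21% in these data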
JNK3 inh = JNK3 kinase activity inhibitors, primary screen, biochemical, human, purified enzyme; Mitogen-activated protein kinase 10 (Homo sapiens), P53779; inhibition, % at 8 µM; 60,000 tested, 0.61% active; AID 746, 2007; HTS; in the data active = inhibition above about 17%
DUSP1 inh = MKP-1 phosphatase inhibitors, primary screen, biochemical, in vitro; 65,000 tested, 0.15% active; inhibition, %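 (compounds tested at a single concentration somewhere between 10 and 100 µM)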; recombinant MKP-1, OMFP hydrolysis fluorescence; Dual specificity protein phosphatase 1 (Homo sapiens), P28562;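 active = inhibition above about 50%, limit read from the data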
Cdc25B block = inhibitors of Cdc25B phosphatase catalytic domain, primary screen, biochemical, OMFP fluorescence; 65,000 tested, 0.1% active; inhibition, %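 (compounds tested at 10 µM final in the well)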; M-phase inducer phosphatase 2 (Homo sapiens), P30305; recombinant Cdc25B, OMFP fluorescence Ex485/Em525; in the data active = inhibition above about 50%
Target sequence (P30305 whole entry, looked up, the tested form may be a part): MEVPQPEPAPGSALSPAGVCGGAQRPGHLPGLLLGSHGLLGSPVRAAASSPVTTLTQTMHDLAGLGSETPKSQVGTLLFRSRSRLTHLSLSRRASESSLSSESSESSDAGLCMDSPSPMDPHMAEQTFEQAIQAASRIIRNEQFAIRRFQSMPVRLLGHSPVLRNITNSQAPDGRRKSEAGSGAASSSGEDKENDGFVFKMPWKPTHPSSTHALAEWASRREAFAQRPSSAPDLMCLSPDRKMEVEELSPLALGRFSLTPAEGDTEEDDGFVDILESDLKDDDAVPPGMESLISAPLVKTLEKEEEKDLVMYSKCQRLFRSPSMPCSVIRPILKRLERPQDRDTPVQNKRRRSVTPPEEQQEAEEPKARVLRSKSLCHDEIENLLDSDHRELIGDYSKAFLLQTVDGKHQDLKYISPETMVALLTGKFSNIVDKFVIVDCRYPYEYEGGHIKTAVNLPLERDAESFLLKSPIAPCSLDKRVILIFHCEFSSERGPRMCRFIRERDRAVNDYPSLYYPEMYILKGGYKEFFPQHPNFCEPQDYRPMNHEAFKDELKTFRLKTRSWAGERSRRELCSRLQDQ
ROCK2 blocker = inhibitors of human ROCK2 kinase, primary screen, biochemical, high-throughput, luminescence; purified ROCK2, Kinase-Glo ATP depletion luminescence; inhibition, % at 6 µM; 60,000 tested, 0.35% active; AID 604, 2007;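 active = inhibition above the screen-wide mean inhibition plus 3 SD, cut at about 18% in these data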
A number is an active result; – = inactive; · = no result shown.

SMILES | Hsp90 inh | PKA kinase inh | JNK3 inh | DUSP1 inh | Cdc25B block | ROCK2 blocker
CC(=O)c1cccc(NC(=O)C2CCCC2)c1 | · | · | · | – | – | ·
CCOc1ccc(S(=O)(=O)Nc2ccc3c(c2)OCO3)c2cccnc12 | 54 | – | – | – | – | –
CN1C=CC(=C2C(=O)c3ccccc3C2=O)C=C1 | – | – | 32 | – | – | –
NCC1OC(O[C@@H]2[C@H](O)C(OC3C(O)C(N)CC(N)C3OC3OC(CO)C(O)C(O)C3N)O[C@@H]2CO)C(N)C(O)C1O (stereo partly drawn) | – | · | · | · | · | ·
O=C1c2ccccc2C(Nc2ccc3c(c2)OCO3)N1Cc1ccc2c(c1)OCO2 (stereo not drawn) | 51 | – | – | – | – | –
Cc1cc2c(ccc3[nH]onc32)n1 | – | 29 | – | – | – | 18
CC(C)CN(C)c1nc(N)c(C(=O)N=C(N)N)nc1Cl | – | · | · | · | · | ·
CC1=CC(=C2C(=O)c3ccccc3C2=O)C=C(C)O1 | – | – | – | – | – | –
Cc1cccc(-n2ncc3c(NCc4cccs4)ncnc32)c1 | – | – | 22 | – | – | –
Cc1cc(C)c(NC(=O)C[C@H](CC(=O)O)c2cccc3ccccc23)c(C(=O)N2CCC3(CCCC3)CC2)c1 | – | · | · | · | · | ·
CC(C)C1O/C(=N/C(=O)Nc2ccc(Cl)c(Cl)c2)NC1=O (stereo not drawn) | – | – | – | – | – | –
CCc1cc2c(=O)n(-c3ccccc3)cnc2s1 | – | – | – | – | – | –
COc1ccc2nc(C)cc(NN=Cc3cccnc3)c2c1 | – | · | · | · | · | ·
Cc1cc(NC(=O)CSc2nc(CCC3CCCC3)nc3ccccc23)no1 | – | – | – | – | – | –
COc1ccc(-n2c(SCC(=O)N3CCCC3)nc3c([nH]c4ccccc43)c2=O)cc1 | – | – | – | 54 | – | –
Cn1cccc1Cc1nnc(SCC(=O)Nc2ccc(F)cc2)n1CCc1ccccc1 | – | – | – | – | – | –
CS(=O)(=O)N1CCN(c2ccccc2NC(=O)Cc2ccccc2)CC1 | – | – | 17 | – | – | –
COc1ccc(C(C)=O)cc1COC(=O)c1c(C)noc1C | – | – | 24 | – | – | –
Cc1cccc(-n2ncc3c(NCc4ccccc4)ncnc32)c1 | – | – | – | – | – | –
O=C1NC(=O)c2cc(NC(=O)C3CCCCC3)ccc21 | – | – | – | – | – | 18
CCN1C=CC(=C2C(=O)c3ccccc3C2=O)C=C1 | – | – | 62 | – | – | –
CC(=O)c1sc(Nc2ccccn2)nc1C | – | – | 23 | – | – | –
CC1(NCC(O)COc2cccc3[nH]ccc23)CCC(C(C)(C)NC(=O)CBr)CC1 (stereo not drawn) | – | · | · | · | · | ·
CCCC(C)N(CC)CCNc1cc(OC)cc2cccnc12 (stereo not drawn) | – | · | · | · | · | ·
Clc1ccccc1-c1nn2c(-c3ccncc3)nnc2s1 | – | – | – | – | – | 19
SMILES | Hsp90 inh | PKA kinase inh | JNK3 inh | DUSP1 inh | Cdc25B block | ROCK2 blocker
Cc1nn2c(-c3cccc(NC(=O)c4ccco4)c3)nnc2c2ccccc12 | – | – | – | 51 | – | –
CCC(=O)NC1(C(F)(F)F)C(=O)Nc2c1c(=O)n(C)c(=O)n2C (stereo not drawn) | – | – | – | – | 60 | –
CCOc1ccc(NC(=O)CN2C(=O)C3CCCN3C2=O)cc1 (stereo not drawn) | – | – | 17 | – | – | –
CC[C@@H](C)[C@H]1O[C@]2(CC[C@@H]1C)C[C@@H]1C[C@@H](C/C=C(\C)[C@@H](O[C@H]3C[C@H](OC)[C@@H](O[C@H]4C[C@H](OC)[C@@H](O)[C@H](C)O4)[C@H](C)O3)[C@@H](C)/C=C/C=C3\CO[C@@H]4[C@H](O)C(C)=C[C@@H](C(=O)O1)[C@]34O)O2 | – | · | · | · | · | ·
O=C1NCCCC2c3c(cc(Br)c(O)c3Br)OC12N1CCOCC1 (stereo not drawn) | – | – | – | – | – | –
CCOC(=O)c1ccc2[nH]c3c(c2c1)CCCCC3=O | – | – | 24 | – | – | –
O=C1c2ccccc2C(Nc2ccc3nc(-c4cccnc4)[nH]c3c2)N1Cc1ccco1 (stereo not drawn) | – | – | – | – | – | –
Nc1ncnc2c1nc(Sc1ccc(Cl)cc1)n2C1OC2COP(=O)(O)O[C@@H]2[C@@H]1O (stereo partly drawn) | – | · | · | · | · | ·
CCN1C(=O)N(C)C2(c3ccccc3)N(C)C(=O)N(C)C12c1ccccc1 (stereo not drawn) | – | – | – | – | – | –
C(=N\c1nc2ccccc2n1CCN1CCCCC1)/c1ccc2c(c1)OCO2 | – | – | – | – | – | –
Cc1nc2ccc(S(=O)(=O)NC(C(=O)N3CCn4c3nc3ccccc34)C(C)C)cc2s1 (stereo not drawn) | – | – | – | – | – | –
O=C(CCCOc1ccccc1)Nc1ccncc1 | – | 30 | – | – | – | 33
COc1cc(Nc2c3ccc(Cl)cc3nc3ccc(OC)cc23)c2ncccc2c1 | – | · | · | · | · | ·
Cn1c(=O)c2c(nc(/C=C/c3cccc(Cl)c3)n2C)n(C)c1=O | – | · | · | · | · | ·
CC1CCc2nc(N)c(C#N)c(-c3ccncc3)c2C1 (stereo not drawn) | – | – | 17 | – | – | –
CCCc1nc(SCC(=O)N2CCCC2)c2ccccc2n1 | – | – | 17 | – | – | –
CN(c1ccc(C(=O)Nc2nccs2)cc1)S(=O)(=O)c1ccccc1 | – | – | 28 | – | – | –
CCCCCCCCCCCCCCCCCCNC(=O)OCC(COP(=O)([O-])OCC[n+]1ccsc1)OC (stereo not drawn) | – | · | · | · | · | ·
Cc1c(N=CC=Nc2c(C)n(C)n(-c3ccccc3)c2=O)c(=O)n(-c2ccccc2)n1C | – | – | – | – | – | –
N#Cc1c(N)nc(SCc2ccncc2)c(C#N)c1-c1cccs1 | – | – | 21 | – | – | –
CNc1ncnc2c1ncn2[C@H]1C[C@H](OP(=O)(O)O)[C@@H](COP(=O)(O)O)O1 | – | · | · | · | · | ·
Cc1cc(Cl)ccc1OCc1nc(-c2ccc(O)cc2)n[nH]1 | – | – | – | – | – | 27
N#CC1=C(N)Oc2n[nH]c(-c3ccccc3)c2C1c1cccnc1 (stereo not drawn) | – | – | – | – | – | –
O=C(NCc1ccccn1)C(C(=O)c1ccc(F)cc1)n1ccccc1=O (stereo not drawn) | – | – | – | – | – | –
CCN(CC)CCCNc1cc(OC)cc2ccc(OC)nc12 | 67 | · | · | · | · | ·
SMILES | Hsp90 inh | PKA kinase inh | JNK3 inh | DUSP1 inh | Cdc25B block | ROCK2 blocker
CC(N)(Cc1ccc(O)c(O)c1)C(=O)O (stereo not drawn) | 54 | · | · | · | · | ·
c1ccc(CNc2ncnc3c2cnn3-c2ccccc2)cc1 | – | – | 21 | – | – | –
Cn1c(C(=O)NCc2ccco2)cc2c(=O)[nH]c3ccccc3c21 | – | – | 47 | – | – | –
O=C1NCCCC2c3cc(O)c4ccccc4c3OC12N1CCCCC1 (stereo not drawn) | 95 | – | – | – | – | –
Clc1ccccc1-c1nnc2sc(-c3ccncc3)nn12 | – | – | – | – | – | 23
O=C(O)c1ccc2c3c(ncnc13)-c1ccccc1C2=O | 90 | – | – | – | – | –
Fc1cc2nccnc2cc1N1CCSCC1 | – | – | 23 | – | – | –
O=C(NCc1cccnc1)C1c2ccccc2C(=O)N1Cc1ccco1 (stereo not drawn) | 57 | – | – | – | – | –
Fc1ccc(CNc2ncnc3c2cnn3-c2ccccc2)cc1 | – | – | – | – | – | –
Cc1nc2ccc(S(=O)(=O)NC(C(=O)NCc3ccco3)C(C)C)cc2s1 (stereo not drawn) | – | – | – | – | 60 | –
Cc1ccc(Nc2nnc(SCC(=O)NCc3ccco3)s2)cc1 | – | – | – | – | – | –
